About 83,000 compounds went through this panel and 20% of them were active in at least one assay; those are over-represented in the sample as a whole.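 96-well plates, one dose, 48 hours. Percent growth reported; active if below 10.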 A number with no mark means an inactive call. Activity calls are given as the source filed them.
System: HL-60(TB) leukemia
Assay: NCI-60 one-dose screen, 48 h (100 = growth as untreated, 0 = no growth, -100 = all killed)
Conditions: 10 µM unless noted

Row | SMILES | growth
1 | Cn1cc(-c2csc(-c3cn(C)c4ncccc34)n2)c2cc(Br)cnc21 | 83.1%
2 | COc1ccc2c(O)c(/C=C3\N=Nc4ncccc43)oc2c1C[C@@H]1CCNC[C@H]1F | -23.3% (active)
3 | CC(=O)c1cc(C(=O)c2ccc3c(c2)Sc2ccccc2N3)c2c(C)cc(C)cn12 | -12.6% (active)
4 | CO[C@H]1/C=C(/C)CCC[C@H](C)[C@H](O)[C@@H](C)C(=O)C(C)(C)[C@@H](O)CC(=O)O[C@@H]1/C(C)=C/c1csc(C)n1 | 24.3%
5 | O=[N+]([O-])c1cccc(-c2nc3sccn3c2-c2ccnc(NCCCNS(=O)(=O)c3ccc(F)cc3)n2)c1 | -12.9% (active)
6 | CCCCCCCCC(=O)Nc1ccc(O)cc1 | 61.5%
7 | C=C(C)[C@@H]1C/C=C(/C=O)CC[C@@H]2O[C@@]2(C)CC/C=C(\C)CC1 | 162%
8 | C/C(=N/NC(N)=S)c1sc(Nc2cccc(Cl)c2)nc1C | 65%
9 | C=C1C(=O)O[C@H]2[C@H]1CC/C(COC(=O)CCSSCCC(=O)OC/C1=C/CC[C@@]3(C)O[C@H]3[C@H]3OC(=O)C(=C)[C@@H]3CC1)=C\CC[C@@]1(C)O[C@@H]21 | -47.9% (active)
10 | O=C(O)COc1ccc(Cl)cc1C1CCCCC1 | 116%
11 | CN(C)CCCn1c2c(c3ccc(N4CCNCC4)cc3c1=O)C(=O)c1ccccc1-2 | 8.73% (active)
12 | COc1cccc2c1C(=O)c1c(O)c3c(c(O)c1C2=O)CC(O)(/C(C)=N/NC(=O)CCCCC(=O)N/N=C(\C)C1(O)Cc2c(O)c4c(c(O)c2C(OC2CC(N)C(O)C(C)O2)C1)C(=O)c1c(OC)cccc1C4=O)CC3OC1CC(N)C(O)C(C)O1 (stereo unspecified) | -9.19% [5 µM] (active)
13 | O=C(Nc1nc(-c2ccc(Cl)cc2)cs1)c1cc(-c2ccc(Br)cc2)nc2ccc(Cl)cc12 | -24.7% (active)
14 | CCCc1nn(C)c2c(=O)[nH]c(-c3cc(S(=O)(=O)N4CCN(C)CC4)ccc3OCC)nc12 | 114%
15 | CCN1C(=O)/C(=C/C=C/N(C)c2ccccc2)SC1=S | 78.2%
16 | Cc1nc(/N=C(\N)NC(=O)Nc2ccccc2Cl)sc1C | 3.77% (active)
17 | CNC1=C([N+](=O)[O-])C(c2ccc(OC)cc2)C(C#N)=C(c2cccs2)O1 (stereo unspecified) | 99.5%
18 | COc1cc(-c2nc(-c3nnc(-c4ccccc4Cl)o3)c3ccccn23)cc(OC)c1OC | 67.1%
19 | CCC1C(=O)COC1=O (stereo unspecified) | 96.9%
20 | Nc1nc(SCC2(CCl)COC2)c2[nH]cnc2n1 | 105%
21 | CCNC(=O)Oc1ccc[nH]c1=O | 94.1%
22 | S=C(NCc1ccccc1)NCc1ccccc1 | 84.7%
23 | COc1ccc2c(N)ncc(C#Cc3cc(C(=O)Nc4ccc(CN5CCN(C)CC5)c(C(F)(F)F)c4)cnc3C)c2c1 | 43.9%
24 | COc1ccc(NC(=O)c2sc3nc(C)c(C(=O)c4ccccc4)cc3c2N)cc1 | 78.8%
25 | CC(=O)Nc1ccc(C(=O)/C=C/c2ccccc2)cc1 | 53.9%
26 | CN(C)c1ccc(N=C2C=CC(=O)C=C2)cc1 | 111%
